# An excerpt weighted towards active compounds, which were near 3.9% of everything screened.
# USP2a inh – qHTS Assay for Inhibitors of Ubiquitin-specific Protease USP2a Using CHOP2 as the Reporter; 330,000 compounds, 0.01% hits; USP2 core, Ub-CHOP2 coupled fluorogenic reporter, 485/531; AID 463254, 2010; Potency, µM (titrated, usually from 38.3 µM), without a hit: at the highest dose activity change, negative = inhibition, usual class: inhibitors;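 note: potency is the fitted concentration of half-maximal effect; plate controls were DMSO wells for no effect and full inhibition by NEM control for full effect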
#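 Cell-free coupled assay: 10nM USP2 core preincubated 30min RT with compound in Tris-HCl pH 8.0/CaCl2/CHAPS buffer, then 25nM Ub-CHOP2 and 25nM reporter substrate; fluorescence (Ex 485/Em 531) read after 60min RT, normalized to NEM inhibition, concentration-response curves fitted.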
# GALK inhibitor – qHTS Assay for Inhibitors of Human Galactokinase (GALK). Purified GALK, Kinase-Glo residual ATP luminescence. Potency, µM (series often up to 57.5 µM), without a hit: top-dose activity change, negative = inhibition, actives largely listed as inhibitors. AID 1868, 2009. P51570. 270,000 compounds, 0.007% hits; note: potency is the fitted concentration of half-maximal effect; % is set by controls: 0 for no effect and ±100 for the full control effect
#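 Human GALK (5 nM) with 35 uM ATP and 100 uM galactose in 20 mM HEPES pH 8.0, 5 mM MgCl2, 60 mM NaCl, 1 mM DTT, 0.01% BSA. After 1 h at room temperature, leftover ATP was read by Kinase-Glo Plus luminescence.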
# D1 ag – Allosteric Agonists of the Human D1 Dopamine Receptor: qHTS; HEK293 T-REx D1 cells, calcium flux, agonist mode; 360,000 compounds, 1% hits; activation, % at 2 µM; D(1A) dopamine receptor (Homo sapiens), P21728; in the data active = activation above about 30%; note: 0% is about no effect
#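 Tetracycline-induced HEK293 TREx D1 cells, force-coupled to calcium signalling, were dye-loaded with a no-wash calcium kit. Compound was pin-added after a 10 s baseline. Fluorescence was read kinetically at 1 cycle/s for 180 s, with calcium rises flagged as agonism.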
# D1 PAM – Potentiators of Human D1 Dopamine Receptor: qHTS; 360,000 compounds, 0.036% hits; potentiation, % at 10 µM; HEK293 TREx D1 cells, calcium flux, dopamine EC20 potentiation; D(1A) dopamine receptor (Homo sapiens), P21728; in the data active = potentiation above about 30%; note: 0% is about no effect
# Eya2 inh – qHTS Assay for Inhibitors of the Phosphatase Activity of Eya2. recombinant Eya2, OMFP fluorescence dephosphorylation (OMFP is methylfluorescein phosphate). Potency, µM (series often up to 76.9 µM), without a hit: at the top dose activity, negative = inhibition, most hits filed as inhibitors. 330,000 compounds, 0.006% hits; note: potency is the fitted concentration of half-maximal effect; % is set by controls: 0 for no effect and ±100 for the full control effect
# Target sequence (O00167 whole entry, looked up): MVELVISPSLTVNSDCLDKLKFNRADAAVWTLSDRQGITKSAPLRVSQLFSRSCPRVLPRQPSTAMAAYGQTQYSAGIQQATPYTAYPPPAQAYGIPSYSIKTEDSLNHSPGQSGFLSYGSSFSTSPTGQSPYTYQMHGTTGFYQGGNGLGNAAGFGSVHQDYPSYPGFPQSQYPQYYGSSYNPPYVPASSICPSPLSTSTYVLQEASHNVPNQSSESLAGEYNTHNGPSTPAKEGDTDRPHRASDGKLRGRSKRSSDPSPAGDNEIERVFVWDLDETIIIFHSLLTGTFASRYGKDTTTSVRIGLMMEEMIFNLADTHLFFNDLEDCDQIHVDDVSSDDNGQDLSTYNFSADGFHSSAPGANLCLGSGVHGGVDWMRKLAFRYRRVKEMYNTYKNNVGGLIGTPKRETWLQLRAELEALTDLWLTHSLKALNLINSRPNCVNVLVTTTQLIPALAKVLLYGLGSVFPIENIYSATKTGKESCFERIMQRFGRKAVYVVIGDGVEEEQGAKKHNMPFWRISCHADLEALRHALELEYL
#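 Eya2 protein (added as 0.2 uM solution) was preincubated with compound for 10 min at ambient temperature in 50 mM HEPES pH 7.5, 50 mM NaCl, 5 uM MgCl2, 0.05% BSA, 1 mM DTT. OMFP (added at 50 uM) then reacted 10 min; fluorescence read at 485/525 nm.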
# D1 antag – Antagonist of Human D 1 Dopamine Receptor: qHTS; D(1A) dopamine receptor (Homo sapiens), P21728; HEK293 TREx D1 cells, calcium flux, dopamine EC80; active compounds read low; activity change, negative = inhibition, % at 10 µM; 360,000 compounds, 3.2% hits; AID 504652, 2011; in the data active = activity change below about -30%; note: % is set by controls: 0 for no effect and ±100 for the full control effect
#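 Tetracycline-induced HEK293 Trex D1 cells, force-coupled to calcium, dye-loaded; compounds added and read 180 s, then EC80 dopamine added and calcium flux tracked kinetically another 180 s.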
# The depositor's hits bear a star; / = no result shown. Unless noted, calls come from the whole dose curve; as a rule, active = well fitted inhibition curve with a large enough effect; inconclusive = small, poorly fitted or top-dose-only effect, or effect the other way; inactive = flat fitted curve, though single readings scatter.
SMILES,USP2a inh,GALK inhibitor,D1 ag,D1 PAM,Eya2 inh,D1 antag
COc1cccc(C2C(C(=O)Nc3ccccc3OC)=C(C)Nc3nc(-c4ccco4)nn32)c1 (stereo not drawn),/,/,0,-4,/,-2
O=C(/C=C/c1cccc([N+](=O)[O-])c1)N1CCN(c2ccccc2F)CC1,-3%,1%,0,-8,2%,-58*
CCOC(=O)CSc1nc(C2CC2)cc(-c2ccc(Cl)cc2)c1C#N,2%,0%,12,4,16%,-87*
O=C(CSc1nccc(=O)[nH]1)Nc1ccc(Oc2ccccc2)cc1,-1%,0%,2,-10,9%,-57*
CN(c1ccccc1)S(=O)(=O)c1cccc(NC(=O)CSc2n[nH]c(N)n2)c1,1%,-5%,2,-19,2%,-45*
COCCCNC(=O)N1[C@H](c2cccs2)[C@@H](C)C(=O)[C@@H](C)[C@@H]1c1cccs1,/,/,0,4,/,10
NS(=O)(=O)c1ccc(NC(=O)COC(=O)C2(c3ccccc3F)CCCC2)cc1,4%,/,1,-7,-1%,-34*
O=C(O)CC1SC(=Nc2ccccc2)N(c2ccccc2)C1=O (stereo not drawn),1%,0%,-1,-5,-1%,-31*
CCN(CC)c1ccc(NC(=O)CN2C(=O)c3cccnc3Sc3ccccc32)c(C)c1,/,/,0,-4,/,-22
COc1ccccc1CNC(=O)CN1C(=O)CCc2cc(S(=O)(=O)N3CCCCC3)ccc21,/,/,-1,1,/,-56*
CSc1ccccc1OCc1cc(C(=O)N2CCC(Oc3cccnc3)CC2)no1,-5%,-2%,19,-3,-9%,-46*
COc1ccc(OC)c(NC(=O)COC(=O)/C=C/c2ccc(Cl)cc2)c1,0%,-1%,-2,-8,4%,-33*
CN(c1ccccc1)S(=O)(=O)c1ccc(Cl)c(C(=O)Nc2ccc(-c3nc4ccccc4[nH]3)cc2)c1,-2%,1%,5,-10,-1%,-30*
O=C(CCN1C(=O)S/C(=C\C=C\c2ccccc2)C1=O)Nc1ccc(O)cc1,1%,1%,-1,-2,2%,-38*
COC(=O)c1ccc(NC(=S)N2CCN(Cc3cccc(C)c3)CC2)cc1,0%,-9%,/,/,-5%,/
CC(C)(C)n1nc(-c2ccc(Cl)cc2)c2c(N)ncnc21,1%,-3%,1,-2,8%,-11
Fc1ccc(-c2noc3ncnc(NCc4ccc(Cl)cc4)c23)cc1,/,/,1,-6,/,4
CC(C)(C)c1nnc2sc(SCC(=O)NCc3ccco3)nn2c1=O,-6%,/,5,/,-3%,-32*
CCN(CC)S(=O)(=O)c1ccc(NC(=O)CCc2c(C)nc3cc(-c4ccc(Cl)cc4)nn3c2C)cc1,/,/,10,-4,/,-11
Cc1nc(C(=O)NC2CCCCC2)sc1C1(C)CC(c2cccc([N+](=O)[O-])c2)=NO1 (stereo not drawn),-1%,-2%,5,-7,-1%,8
O=C(COC(=O)c1ccc(CO)cc1)c1ccc(S(=O)(=O)N2CCCCC2)cc1,-1%,/,11,-6,13%,-32*
O=C(c1ccc2c(c1)OCO2)c1cn(Cc2ccc(Cl)cc2)c2ccc(F)cc2c1=O,/,/,5,-1,/,7
